Assay results taken from PubChem BioAssay (Tox21).
Where “and” joins values, the source holds several entries; their conditions need not be identical. Equal entries are not always repeated. Inconclusive results are not listed. A call without a number means that no potency is given here. More than one record can exist for a structure, and the calls need not agree. Calls of active or inactive are those of the source. The call rests on the fitted dose curve; in most records, active means well fitted curve in the direction sought with a large enough effect in the repeat runs; inconclusive means weak or mixed curves; inactive means no such curve, though single readings can be large; an effect the other way counts as inactive or inconclusive.

Experiments:
[1] = Caspase-3/7 induction in HepG2 cells by small molecules, qHTS assay (AID 1346978); further: nearly all actives have a fitted effect of over 15% in size; further: potency means the concentration at half of the fitted maximal effect
Method in brief: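 Caspase-3/7 induction was measured by Caspase-Glo 3/7 luminescence (30 min, room temperature) after a 17 hr compound exposure of wild-type HepG2 cells seeded at 2,000 per well and pre-incubated 5 hr.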

[2] = Caspase-3/7 induction in CHO-K1 cells by small molecules, qHTS cell viability counter screen (AID 1346979); further: nearly all actives have a fitted effect of over 35% in size; further: potency means the concentration at half of the fitted maximal effect
Method in brief: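 CHO-K1 wt, 1,500 cells/well; 5hr pre-incubation 37C/5% CO2; compound pin transfer (DMSO); 16hr exposure; CellTiter-Fluor added, 1hr, fluorescence read.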

[3] = Caspase-3/7 induction in CHO-K1 cells by small molecules, qHTS assay (AID 1346980); further: nearly all actives have a fitted effect of over 15% in size; further: potency means the concentration at half of the fitted maximal effect
Method in brief: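 Luminescent Caspase-Glo 3/7 read (30min, room temperature) quantified apoptosis induction. Cells were wild-type CHO-K1, treated with compound for 17hr at 37 C and 5% CO2.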

[4] = Caspase-3/7 induction in HepG2 cells by small molecules, qHTS cell viability counter screen (AID 1346981); further: nearly all actives have a fitted effect of over 30% in size; further: potency means the concentration at half of the fitted maximal effect
Method in brief: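 Steps: seed 2,000 HepG2 cells per well; incubate 5 hr at 37 C; pin-add compounds in DMSO; incubate 16 hr; add CellTiter-Fluor; after 1 hr at 37 C and 5% CO2, read fluorescence.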

[5] = molecular target: Nuclear receptor subfamily 1 group I member 2 (Homo sapiens) (UniProt O75469); assay: Human pregnane X receptor (PXR) small molecule agonists, qHTS assay (AID 1346982); further: nearly all actives have a fitted effect of over 35% in size; further: potency means the concentration at half of the fitted maximal effect
Method in brief: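 Agonist mode qHTS: PXR-Luc HepG2 cells plated 5 hr before DMSO-dissolved compounds were pinned in, cultured 24 hr at 37 C, 5% CO2; ONE-Glo luminescence readout.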

[6] = molecular target: Cytochrome P450 2D6 (Homo sapiens) (UniProt P10635); assay: Cytochrome P450 Family 2 Subfamily D Member 6 (CYP2D6) small molecule antagonists: luciferase reporter qHTS assay (AID 1671196); further: nearly all actives have a fitted effect of over 50% in size; further: potency means the concentration at half of the fitted maximal effect
Method in brief: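 P450-Glo format: CYP2D6 converts a proluciferin substrate to luciferin in an NADPH-driven reaction lasting 1 h at room temperature. Light output, proportional to CYP2D6 activity, reflects interference by test chemicals.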

[7] = molecular target: Cytochrome P450 2C19 (Homo sapiens) (UniProt P33261); assay: Cytochrome P450 Family 2 Subfamily C Member 19 (CYP2C19) small molecule antagonists: luciferase reporter qHTS assay (AID 1671197); further: nearly all actives have a fitted effect of over 65% in size; further: potency means the concentration at half of the fitted maximal effect
Method in brief: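 Compounds were tested on CYP2C19 activity via proluciferin conversion to luciferin. The 37C, 1 h reaction followed NADPH addition; detection reagent stopped it.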

[8] = molecular target: Cytochrome P450 2C9 (Homo sapiens) (UniProt P11712); assay: Cytochrome P450 Family 2 Subfamily C Member 9 (CYP2C9) small molecule antagonists: luciferase reporter qHTS assay (AID 1671198); further: nearly all actives have a fitted effect of over 50% in size; further: potency means the concentration at half of the fitted maximal effect
Method in brief: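 Enzyme-substrate mix preincubated with compound 10 min at room temperature; reaction started with NADPH regeneration solution, 1 h 37C. Luminescent luciferin product read after 20 min detection reagent.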

[9] = molecular target: Cytochrome P450 1A2 (Homo sapiens) (UniProt P05177); assay: Cytochrome P450 Family 1 Subfamily A Member 2 (CYP1A2) small molecule antagonists: luciferase reporter qHTS assay (AID 1671199); further: nearly all actives have a fitted effect of over 50% in size; further: potency means the concentration at half of the fitted maximal effect
Method in brief: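 Inhibition of CYP1A2 conversion of proluciferin to luciferin, detected by luminescence. Reaction run 1 h at room temperature with NADPH regeneration after brief compound preincubation.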

[10] = molecular target: Voltage-gated inwardly rectifying potassium channel KCNH2 (Homo sapiens) (UniProt Q12809); assay: Human Ether-a-go-go-Related Gene (hERG) channel small molecule antagonists: fluorescence cell-based qHTS assay (AID 1671200); further: nearly all actives have a fitted effect of over 50% in size; further: potency means the concentration at half of the fitted maximal effect
Method in brief: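 Read-out: thallium influx as a surrogate for potassium, tracked as fluorescence (480 nm ex/540 nm em) every second for 2 min after Stimulus Buffer addition in dye-loaded hERG-U2OS cells.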

[11] = molecular target: Cytochrome P450 3A4 (Homo sapiens) (UniProt P08684); assay: Cytochrome P450 Family 3 Subfamily A Member 4 (CYP3A4) small molecule antagonists: luciferase reporter qHTS assay (AID 1671201); further: nearly all actives have a fitted effect of over 50% in size; further: potency means the concentration at half of the fitted maximal effect
Method in brief: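 Luminescent readout (RLU) proportional to CYP3A4 activity, from luciferin generated off a proluciferin substrate. Enzyme–substrate mix plus compound 10 min at room temp, NADPH regeneration 1 h, detection reagent 20 min.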

[12] = molecular target: Nuclear receptor subfamily 1 group I member 2 (Rattus norvegicus) (UniProt Q9R1A7); assay: Rat pregnane X receptor (rPXR) activation by small molecules, qHTS assay (AID 1346983); settings: rPXR luciferase reporter cells, One-Glo luminescence, 24 h; stronger effect = higher value; further: nearly all actives have a fitted effect of over 20% in size
Method in brief: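 Luminescent readout (One-Glo luciferase, 30 min room temperature) followed 24 hr compound treatment at 37 C of rPXR cells plated 2,000 per well and preincubated 5hr; qHTS format with compounds delivered in DMSO.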

[13] = molecular target: Nuclear receptor subfamily 1 group I member 2 (Homo sapiens) (UniProt O75469); assay: CYP3A4 induction through human pregnane X receptor (PXR) by small molecules, qHTS assay (AID 1346984); further: nearly all actives have a fitted effect of over 40% in size
Method in brief: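 Steps: seed DPX-2 cells, 5 hr at 37C; pin-transfer compounds; 24 hr at 37C; add Luciferin-IPA (3uM final), 3 hr at 37C; add One-Glo, 30 min RT; read luminescence.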

[14] = molecular target: Nuclear receptor subfamily 1 group I member 2 (Homo sapiens) (UniProt O75469); assay: Human pregnane X receptor (PXR) activation by small molecules, qHTS assay (AID 1346985); further: nearly all actives have a fitted effect of over 40% in size
Method in brief: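 DPX-2 cells (HepG2 co-transfected with a PXR response element and a CYP3A4-promoter luciferase construct) were seeded at 2,000 per well, rested 5 hr at 37C, then exposed to DMSO-dissolved compounds for 24 hr. Activation was read as luciferase luminescence.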

Sequence of Cytochrome P450 2C19 (Homo sapiens) (P33261 whole entry, looked up): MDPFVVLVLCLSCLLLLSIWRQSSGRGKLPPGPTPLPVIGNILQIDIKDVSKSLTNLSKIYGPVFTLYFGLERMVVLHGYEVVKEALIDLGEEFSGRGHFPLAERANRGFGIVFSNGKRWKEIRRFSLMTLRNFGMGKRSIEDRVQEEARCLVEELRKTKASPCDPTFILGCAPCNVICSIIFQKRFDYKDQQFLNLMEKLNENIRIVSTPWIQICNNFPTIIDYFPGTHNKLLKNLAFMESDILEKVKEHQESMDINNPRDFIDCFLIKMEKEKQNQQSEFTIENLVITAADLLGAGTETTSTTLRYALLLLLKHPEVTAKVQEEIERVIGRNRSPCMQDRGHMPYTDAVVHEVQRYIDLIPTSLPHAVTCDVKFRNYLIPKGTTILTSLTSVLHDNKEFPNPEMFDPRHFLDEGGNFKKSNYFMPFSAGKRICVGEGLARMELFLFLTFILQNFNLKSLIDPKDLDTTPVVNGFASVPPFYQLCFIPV
Sequence of Cytochrome P450 1A2 (Homo sapiens) (P05177 whole entry, looked up): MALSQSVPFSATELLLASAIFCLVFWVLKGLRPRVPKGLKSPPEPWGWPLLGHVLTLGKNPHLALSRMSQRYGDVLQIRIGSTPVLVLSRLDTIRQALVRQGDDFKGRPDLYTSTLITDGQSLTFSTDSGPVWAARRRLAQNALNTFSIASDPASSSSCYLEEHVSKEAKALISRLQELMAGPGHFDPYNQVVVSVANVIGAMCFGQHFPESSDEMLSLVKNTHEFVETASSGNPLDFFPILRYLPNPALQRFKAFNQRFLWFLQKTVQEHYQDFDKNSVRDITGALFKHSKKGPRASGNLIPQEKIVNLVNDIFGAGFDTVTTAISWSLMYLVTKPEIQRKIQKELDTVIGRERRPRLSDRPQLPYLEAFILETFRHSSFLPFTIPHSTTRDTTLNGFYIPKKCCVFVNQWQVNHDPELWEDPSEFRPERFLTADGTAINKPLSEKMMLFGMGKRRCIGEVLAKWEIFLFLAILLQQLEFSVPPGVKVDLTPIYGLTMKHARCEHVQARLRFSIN
Sequence of Nuclear receptor subfamily 1 group I member 2 (Rattus norvegicus) (Q9R1A7 whole entry, looked up): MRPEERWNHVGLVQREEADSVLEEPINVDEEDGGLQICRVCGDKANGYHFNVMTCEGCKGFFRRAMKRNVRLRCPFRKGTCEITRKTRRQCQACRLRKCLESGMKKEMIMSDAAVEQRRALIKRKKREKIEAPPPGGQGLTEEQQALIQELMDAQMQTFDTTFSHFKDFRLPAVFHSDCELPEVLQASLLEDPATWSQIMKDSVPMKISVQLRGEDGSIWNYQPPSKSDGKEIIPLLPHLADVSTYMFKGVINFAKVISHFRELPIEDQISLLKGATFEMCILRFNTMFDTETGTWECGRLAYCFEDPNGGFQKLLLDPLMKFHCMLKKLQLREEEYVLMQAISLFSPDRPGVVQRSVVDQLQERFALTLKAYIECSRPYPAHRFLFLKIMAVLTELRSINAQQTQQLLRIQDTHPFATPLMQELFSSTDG
Sequence of Voltage-gated inwardly rectifying potassium channel KCNH2 (Homo sapiens) (Q12809 whole entry, looked up): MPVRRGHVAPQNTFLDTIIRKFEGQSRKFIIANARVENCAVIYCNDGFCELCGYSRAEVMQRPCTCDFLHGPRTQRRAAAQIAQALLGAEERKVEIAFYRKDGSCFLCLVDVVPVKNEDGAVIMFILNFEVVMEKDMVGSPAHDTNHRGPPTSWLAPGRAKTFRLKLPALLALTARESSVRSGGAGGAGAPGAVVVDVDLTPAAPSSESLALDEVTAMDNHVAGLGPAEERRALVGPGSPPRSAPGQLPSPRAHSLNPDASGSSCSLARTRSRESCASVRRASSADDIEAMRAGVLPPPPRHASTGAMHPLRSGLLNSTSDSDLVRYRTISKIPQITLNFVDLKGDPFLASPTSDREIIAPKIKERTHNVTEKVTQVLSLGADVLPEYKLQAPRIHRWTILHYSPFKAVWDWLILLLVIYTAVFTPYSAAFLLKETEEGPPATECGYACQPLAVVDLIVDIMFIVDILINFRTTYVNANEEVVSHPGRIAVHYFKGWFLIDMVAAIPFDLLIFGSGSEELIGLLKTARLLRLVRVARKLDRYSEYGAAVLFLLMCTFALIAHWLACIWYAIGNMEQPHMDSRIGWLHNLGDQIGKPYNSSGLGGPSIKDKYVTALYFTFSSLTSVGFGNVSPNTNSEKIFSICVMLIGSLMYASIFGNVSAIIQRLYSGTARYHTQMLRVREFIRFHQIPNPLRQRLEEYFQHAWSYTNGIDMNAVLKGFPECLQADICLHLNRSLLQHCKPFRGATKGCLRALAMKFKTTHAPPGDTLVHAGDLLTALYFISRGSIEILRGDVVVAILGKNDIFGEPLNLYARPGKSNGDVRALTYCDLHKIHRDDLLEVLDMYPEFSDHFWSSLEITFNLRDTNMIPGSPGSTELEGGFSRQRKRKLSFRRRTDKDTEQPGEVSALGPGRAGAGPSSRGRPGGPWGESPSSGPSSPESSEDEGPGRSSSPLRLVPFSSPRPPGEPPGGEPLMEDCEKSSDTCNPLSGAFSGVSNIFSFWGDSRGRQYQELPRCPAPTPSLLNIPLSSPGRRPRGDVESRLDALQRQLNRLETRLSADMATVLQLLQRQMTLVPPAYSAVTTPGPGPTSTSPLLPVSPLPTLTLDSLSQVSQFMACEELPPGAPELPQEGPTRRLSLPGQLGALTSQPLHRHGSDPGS
Sequence of Cytochrome P450 2D6 (Homo sapiens) (P10635 whole entry, looked up): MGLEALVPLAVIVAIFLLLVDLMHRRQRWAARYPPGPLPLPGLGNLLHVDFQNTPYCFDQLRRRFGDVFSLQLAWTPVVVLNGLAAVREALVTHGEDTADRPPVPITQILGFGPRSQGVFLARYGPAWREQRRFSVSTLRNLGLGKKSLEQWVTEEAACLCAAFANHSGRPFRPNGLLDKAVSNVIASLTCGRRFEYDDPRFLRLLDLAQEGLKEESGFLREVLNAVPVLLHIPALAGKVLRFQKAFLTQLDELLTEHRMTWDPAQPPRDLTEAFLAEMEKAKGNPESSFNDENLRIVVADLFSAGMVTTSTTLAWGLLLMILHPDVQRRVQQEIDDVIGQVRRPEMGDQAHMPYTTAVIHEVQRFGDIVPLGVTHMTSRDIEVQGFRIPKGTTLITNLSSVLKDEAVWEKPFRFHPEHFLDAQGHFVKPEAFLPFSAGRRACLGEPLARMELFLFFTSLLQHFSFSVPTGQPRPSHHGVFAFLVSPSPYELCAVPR
Sequence of Cytochrome P450 2C9 (Homo sapiens) (P11712 whole entry, looked up): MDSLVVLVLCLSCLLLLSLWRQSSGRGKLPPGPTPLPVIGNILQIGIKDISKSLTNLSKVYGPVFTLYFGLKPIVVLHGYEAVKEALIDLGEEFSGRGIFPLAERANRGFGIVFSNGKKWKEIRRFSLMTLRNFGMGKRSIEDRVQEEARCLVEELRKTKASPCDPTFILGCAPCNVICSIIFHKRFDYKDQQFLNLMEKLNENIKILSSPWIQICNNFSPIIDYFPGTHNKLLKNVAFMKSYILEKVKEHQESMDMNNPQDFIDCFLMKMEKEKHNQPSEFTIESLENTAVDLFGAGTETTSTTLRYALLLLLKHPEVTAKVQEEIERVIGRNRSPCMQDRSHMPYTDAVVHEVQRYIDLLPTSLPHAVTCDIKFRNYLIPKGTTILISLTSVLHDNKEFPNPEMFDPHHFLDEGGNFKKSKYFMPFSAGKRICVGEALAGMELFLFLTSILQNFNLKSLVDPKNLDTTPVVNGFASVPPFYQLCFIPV
Sequence of Cytochrome P450 3A4 (Homo sapiens) (P08684 whole entry, looked up): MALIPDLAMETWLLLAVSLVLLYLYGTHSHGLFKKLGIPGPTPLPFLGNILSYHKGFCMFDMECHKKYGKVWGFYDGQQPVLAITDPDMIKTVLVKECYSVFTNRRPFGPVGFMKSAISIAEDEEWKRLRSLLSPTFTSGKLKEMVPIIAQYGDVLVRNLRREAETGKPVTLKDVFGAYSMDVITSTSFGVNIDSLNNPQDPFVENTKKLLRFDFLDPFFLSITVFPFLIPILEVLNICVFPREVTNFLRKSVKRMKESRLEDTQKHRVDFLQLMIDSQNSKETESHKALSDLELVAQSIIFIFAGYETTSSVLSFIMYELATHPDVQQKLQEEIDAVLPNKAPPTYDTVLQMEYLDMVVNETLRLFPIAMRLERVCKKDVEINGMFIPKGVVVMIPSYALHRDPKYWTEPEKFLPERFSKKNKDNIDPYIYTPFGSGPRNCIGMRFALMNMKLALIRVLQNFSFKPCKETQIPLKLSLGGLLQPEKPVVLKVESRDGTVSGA
Sequence of Nuclear receptor subfamily 1 group I member 2 (Homo sapiens) (O75469 whole entry, looked up): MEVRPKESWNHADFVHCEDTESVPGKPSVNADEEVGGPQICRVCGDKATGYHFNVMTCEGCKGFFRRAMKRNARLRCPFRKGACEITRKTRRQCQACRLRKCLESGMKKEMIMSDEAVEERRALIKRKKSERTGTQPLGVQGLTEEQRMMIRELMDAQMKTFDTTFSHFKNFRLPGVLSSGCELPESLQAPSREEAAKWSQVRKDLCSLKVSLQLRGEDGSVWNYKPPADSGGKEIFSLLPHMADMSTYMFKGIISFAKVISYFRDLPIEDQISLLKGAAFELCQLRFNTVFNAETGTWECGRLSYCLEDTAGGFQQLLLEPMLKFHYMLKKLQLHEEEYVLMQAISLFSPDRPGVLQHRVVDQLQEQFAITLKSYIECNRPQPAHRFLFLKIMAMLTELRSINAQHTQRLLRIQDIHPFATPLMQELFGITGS

Structure (SMILES) | Potency [1] | Potency [2] | Potency [3] | Potency [4] | Potency [5] | Potency [6] | Potency [7] | Potency [8] | Potency [9] | Potency [10] | Potency [11] | max activation [12] | Potency [13] | Potency [14]
Cc1cc(Cc2cc(C)cc(C(C)(C)C)c2O)c(O)c(C(C)(C)C)c1 | 61.4 µM (active) | 27.4 µM (active) and 54.5 µM (active) | 27.4 µM (active) and 61.1 µM (active) | 61.4 µM (active) and 61.1 µM (active) | 24.5 µM (active) and 386 nM (active) | inactive | 5.05 µM (active) and 5.03 µM (active) | 3.57 µM (active) and 3.56 µM (active) | 25.3 µM (active) | 39.1 µM (active) | 5.67 µM (active) and 8.94 µM (active) |  |  | 
NC(N)=NC(=O)Cc1c(Cl)cccc1Cl | inactive | inactive | inactive | inactive | inactive |  | inactive | inactive | inactive | inactive |  |  |  | 
c1ccc2c(c1)-c1cccc3c1c-2cc1ccccc13 | inactive | 47.4 µM (active) | inactive | inactive | 29.9 µM (active) and 21.7 µM (active) | 27.6 µM (active) and inactive |  | inactive | 694 nM (active) and 1 µM (active) | inactive | inactive |  |  | 
O=Nc1ccc(Nc2ccccc2)cc1 | inactive | 7.74 µM (active) and 13.7 µM (active) | inactive |  | 61.4 µM (active) and 48.6 µM (active) | 28.4 µM (active) and 35.6 µM (active) | 5.67 µM (active) and 8.94 µM (active) | 14.2 µM (active) and 28.3 µM (active) | 16 µM (active) and 28.3 µM (active) | inactive |  |  |  | 
COC(=O)/C=C/c1ccccc1 | inactive | inactive | inactive |  | inactive | 35.6 µM (active) and inactive | inactive | inactive | 15.9 µM (active) and 28.3 µM (active) | inactive |  |  |  | 
CCCCCC(=O)O[C@]1(C(C)=O)CC[C@H]2[C@@H]3CCC4=CC(=O)CC[C@]4(C)[C@H]3CC[C@@]21C | inactive | 60.7 µM (active) and 33.5 µM (active) | inactive |  | 9.62 µM (active) and 11.9 µM (active) | 6.28 µM (active) and inactive | 17.7 µM (active) and 17.4 µM (active) | 7.91 µM (active) and 11 µM (active) | inactive | 19.4 µM (active) |  |  |  | 
Nc1nc(=S)c2[nH]cnc2[nH]1 | inactive | 5.31 µM (active) and 9.69 µM (active) and 3.76 µM (active) | inactive |  | inactive | inactive | 30.9 µM (active) | 38.9 µM (active) and 71 µM (active) and 30.9 µM (active) | 30.9 µM (active) and 35.6 µM (active) |  | inactive | -4.65% (inactive) | inactive | inactive
COc1cc(C(=S)N2CCOCC2)ccc1O | inactive | inactive | inactive |  | inactive | inactive |  | inactive | inactive | inactive |  | -1.33% (inactive) | inactive | inactive
Cc1cccc2n[nH]nc12 | inactive | inactive | inactive | inactive |  | inactive | inactive | inactive |  | inactive | inactive |  |  | 
c1ccc2c(c1)CCCC2C1=NCCN1 (stereo not drawn) | inactive | inactive | inactive | inactive |  |  |  |  |  | inactive |  |  |  | 
CC1=C(C=O)C(C)(C)CC=C1 | inactive | inactive | inactive | inactive | inactive | inactive |  | inactive | inactive | inactive |  |  |  | 
CC[C@H]1CN2CCc3cc(OC)c(OC)cc3[C@@H]2C[C@@H]1C[C@H]1NCCc2cc(OC)c(OC)cc21 | inactive | 27.4 nM (active) and 13.3 nM (active) | 30.7 µM (active) and inactive |  | 19.4 nM (active) and 8.4 nM (active) | 40.1 µM (active) |  | inactive | inactive |  |  | -15.9% (inactive) | inactive | inactive
O=C(O)c1cc(Cl)cc(Cl)c1 | inactive | inactive | inactive | inactive | inactive | 35.4 µM (active) | inactive |  |  | inactive |  |  |  | 
CC(=O)Nc1ccc(C(=O)CCl)cc1 | inactive | 54.8 µM (active) and 17.2 µM (active) | inactive | inactive | 21.8 µM (active) and 24.3 µM (active) |  | inactive and 79.6 µM (active) | 63.3 µM (active) | 31.7 µM (active) | inactive | inactive |  |  | 
CC(=O)C1=C(C)[C@@H]2C[C@@]3(C1)[C@H](C)CC[C@H]3C2(C)C | inactive | inactive | inactive | inactive |  | inactive | 93.5 µM (active) and 39.9 µM (active) |  |  | 24.5 µM (active) |  |  |  | 
